A number with no mark means an inactive call. Calls of active or inactive are those of the source. Calls follow the shape of the full dose curve.
Target: Acetylcholinesterase (Homo sapiens) (UniProt P22303)
Experiment: Acetylcholinesterase (AChE) small molecule antagonists: enzyme-based qHTS assay with human liver microsomes (AID 1347399); also: nearly all actives have a fitted effect of over 60% in size
Details: Potency: qHTS inhibition; outcome: qHTS inhibition; series mostly up to 115 µM; activity change, negative = inhibition: at the top concentration
How it was run: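 Recombinant human AChE (50 mU/mL in the enzyme mix) and human liver microsomes (0.25 mg/mL final) were preincubated with compound and NADPH (0.25 mg/mL final) for 30 min at 37 C. Acetylthiocholine/DTNB was then added; thiocholine was read colorimetrically after 10 min at room temperature.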
% is scaled to controls: 0 for no effect and ±100 for the full control effect.

Acetylcholinesterase (Homo sapiens), sequence (P22303 whole entry, looked up): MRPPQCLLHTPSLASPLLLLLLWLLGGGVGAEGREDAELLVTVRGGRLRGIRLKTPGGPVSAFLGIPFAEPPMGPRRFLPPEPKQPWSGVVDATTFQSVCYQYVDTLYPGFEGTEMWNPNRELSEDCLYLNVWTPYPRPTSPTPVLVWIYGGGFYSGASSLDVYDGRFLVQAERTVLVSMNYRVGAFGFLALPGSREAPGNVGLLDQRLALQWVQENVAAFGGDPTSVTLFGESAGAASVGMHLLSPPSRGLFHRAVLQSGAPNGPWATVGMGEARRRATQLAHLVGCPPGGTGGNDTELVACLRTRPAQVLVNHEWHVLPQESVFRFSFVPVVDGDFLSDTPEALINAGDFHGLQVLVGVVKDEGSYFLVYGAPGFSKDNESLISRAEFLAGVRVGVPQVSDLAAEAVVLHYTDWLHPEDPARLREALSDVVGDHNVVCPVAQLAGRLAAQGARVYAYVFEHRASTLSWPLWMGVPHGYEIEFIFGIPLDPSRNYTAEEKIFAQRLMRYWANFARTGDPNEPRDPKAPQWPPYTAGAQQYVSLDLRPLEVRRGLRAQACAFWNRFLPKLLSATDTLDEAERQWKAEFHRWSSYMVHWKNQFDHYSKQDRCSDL

| SMILES | activity change, negative = inhibition | Potency |
| --- | --- | --- |
| CCN(CC)C(=O)C1CN2CCc3cc(OC)c(OC)cc3C2CC1OC(C)=O (configuration not stated) | -6.8% [at 53 µM] | – |
| O=C(CCCCCCCCC#CI)Oc1ccccc1 | -2.43% [at 53 µM] | – |
| CCCCCCCCCCOS(=O)(=O)O | -0.153% | – |
| CCCCCCCC/C=C\CCCCCCCC(=O)OCCOC(=O)CCCCCCC/C=C\CCCCCCCC | -3.07% | – |
| CCCCCCOC(=O)CCCCCCCC(=O)OCCCCCC | -0.312% | – |
| CC(=O)OCC(C)C | 0% | – |
| O=C(O)c1ccccc1 | – | inactive |
| CC(C)(C)CCCCCCOC(=O)c1ccccc1C(=O)OCCCCCCC(C)(C)C | 1.14% | – |
| CC(C)CC(C)CC(O)CC(C)C (configuration not stated) | – | inactive |
| COc1ccc(Br)c(C)c1 | 2.47% | – |
| O=C(O)CS | – | inactive |
| CCCn1cnc2c1c(=O)n(CCCCC(C)=O)c(=O)n2C | 0.336% [at 53 µM] | – |
| C[N+](C)(C)CCOC(=O)CCC(=O)OCC[N+](C)(C)C | -0.359% [at 53 µM] | – |
| CCN(CC)CCSC(=O)C(c1ccccc1)c1ccccc1 | 0.443% [at 53 µM] | – |
| CCCc1ccc(OCC(=O)N2CCN(C(=O)COc3ccc(CCC)cc3OC)CC2)c(OC)c1 | -3.7% [at 53 µM] | – |
| CCCC/C=C/C=C\C=O | -1.07% | – |
| CCCCCCCCCCCCCCCC(=O)O | – | inactive |

Reference: PubChem BioAssay (Tox21)
